According to PubChem BioAssay (NCI):
This is part of a sample that, as a whole, favours compounds with a hit. Of some 83,000 tested, about 20% had one in any assay.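 Values shown are percent growth following 48 h exposure of cells in 96-well plates to a single concentration of compound; below 10 was considered active.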 Unmarked numbers belong to inactive results. Activity calls are given as the source filed them.

test system: MDA-MB-468 breast; assay: NCI-60 one-dose screen, 48 h (100 = growth as untreated, 0 = no growth, -100 = all killed); details: 10 µM unless noted

| Compound | growth |
| --- | --- |
| CC(c1ccccc1)C(C(=O)c1ccccc1)c1ccccc1 (configuration not stated) | 81.5% |
| COc1cc2cc(NCc3ccc(Cl)cc3)nc(C)c2cc1OC | 63.4% |
| CC[C@H](C)C(=O)O[C@H]1CCC=C2C=C[C@H](C)C(CCC3C[C@@H](O)CC(=O)O3)[C@H]21 (some centres not stated) | 75.4% |
| N=c1ccn2c(n1)O[C@@H]1[C@@H](O)[C@H](CO)O[C@@H]12 | 77.1% |
| COc1ccc(C2SCC(=O)N2NC(=O)c2ccc(NC(=O)c3ccccn3)cc2)cc1OC (configuration not stated) | 104% |
| Cc1cc(=O)n2nnc3cc(Cl)c(Cl)cc3n12 | 67% |
| Nc1c(C(=O)c2ccccc2)nnc2ncnn12 | 99.7% |
| O=C1/C=C/[C@@H](O)[C@@H]2C[C@@H](O)C[C@H]2/C=C/CCCCO1 | -36.1% (active) |
| CN(Cc1ccccc1)Cc1ccc([N+](=O)[O-])cc1I | 93.3% |
| COc1ccc(-c2cc(C(=O)N3N=C(c4ccc(N)cc4)CC3c3ccc(OC)cc3)c3cc(OC)ccc3n2)cc1 (configuration not stated) | 37.6% |
| Nc1n[nH]c2ccc([C@@H]3Nc4ccc5[nH]ncc5c4[C@H]4[C@H]5CCC(C5)[C@H]43)cc12 | 28.1% |
| FCOC(C(F)(F)F)C(F)(F)F | 108% |
| COc1ccc(C(=O)Nc2cccc(C3CCc4c(cc(OC)c(OC)c4OC)O3)c2)cc1 (configuration not stated) | 12.4% |
| O=C(Nc1ccc(Cl)cc1)c1cc(-c2ccc(Cl)cc2)c2sc(=O)[nH]c2n1 | -3.42% (active) |
| CCOC(=O)c1cc(C)[nH]c(=O)c1C#N | 97.3% |
| O=C(N/N=C/c1ccc(O)cc1O)c1ccc(Nc2ccnc(C(F)(F)F)c2)cc1 | 29.5% |
| CC[C@@H](C(=O)[C@@H](C)[C@@H](O)[C@H](C)[C@@H]1O[C@@H]([C@@H](CC)C(=O)ONC(=O)c2ccccc2O)CC[C@@H]1C)C1O[C@]2(C=CC(=O)[C@]3(CC[C@@](C)([C@H]4CC[C@](O)(CC)[C@H](C)O4)O3)O2)[C@H](C)C[C@@H]1C (some centres not stated) | 16.4% |
| CC(=O)c1nc(Nc2ccc(C)cc2)sc1C | 93.1% |
| Cc1[nH]n(C(=S)Nc2nc3cc(Cl)c(F)cc3s2)c(=O)c1N=Nc1ccc(F)c(Cl)c1 | 114% |
| O=C([O][Sn]([O]C(=O)c1ccccn1)([c]1ccccc1)[c]1ccccc1)c1ccccn1 | -23.8% (active) |
| Cc1ccc(CNc2ccc(Cl)cc2NCc2ccc(C)c(O)c2)cc1O | 32.5% |
| NC[C@@H]1CCN(c2cc3c(cc2F)c(=O)n(N)c(=O)n3Cc2ccc(-c3ccccc3)cc2)C1 | 72.6% |
| Cc1ccc(N=Nc2c(N)nc(N)[nH]c2=O)cc1C | 84.5% |
| N#CC1C(C#N)C(C(=O)c2ccc(Br)cc2)N2c3ccccc3C=CC12 (configuration not stated) | -7.38% (active) |
| [2H]C([2H])([2H])Oc1cc(F)ccc1/C=C/C(=O)/C=C(/C=C/c1ccc(F)cc1OC([2H])([2H])[2H])OB(F)F | 46.1% |
| O=C(c1ccc(O)cc1)c1ccc(O)cc1 | 110% |
| O=C1C(=O)c2cccnc2-c2ncccc21 | -91% (active) |
